Assay outcomes: PubChem, Broad Institute
Compounds with a hit are over-represented: about 8.1% of the library has one in this group of screens.
Shh pathway inh: blocks Sonic Hedgehog signaling; inhibition, % (no concentration beside the values); Shh-LIGHT2 Gli-luciferase reporter, 30 h; 2.1% of 22,000 active;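 active = mean inhibition across valid replicates above about 65%, limit read from the data; inconclusive = mean under the limit, yet half or more replicates past it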;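 note: pathway switched on by Shh-conditioned medium diluted 1 in 25 in low serum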
NOMO-1 viab: STK33 inhibitor candidate reducing NOMO-1 cell viability | inhibition, % (test concentration not listed) | 7.5% of 37,000 active | NOMO-1 AML viability, CellTiter-Glo luminescence, 72 h; in the data active = inhibition above about 80%; inconclusive = no clear call, values can overlap the other calls
MITF inhib: blocks MITF activity | TRPM1 promoter luciferase, luminescence, 24 h | inhibition, % (test concentration not listed) | 0.28% of 37,000 active | AID 2240; in the data active = inhibition above about 85%; inconclusive = no clear call, values can overlap the other calls; inactive = below about 68%;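 note: human melanocyte line stably carrying TRPM1 promoter luciferase reporter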
Active calls of the source: *; ? = inconclusive; . = not tested or not shown.

SMILES	Shh pathway inh	NOMO-1 viab	MITF inhib
C[C@H]1CN([C@@H](C)CO)C(=O)c2cc(NC(=O)c3ccncc3)ccc2O[C@@H]1CN(C)Cc1ccc(C(=O)Nc2ccccc2N)cc1	.	-2.6	-8.0
O=[N+]([O-])c1ccc(CSc2nnc(-c3ccccn3)n2-c2ccccc2)cc1	.	7.4	0.7
C[C@H]1CN([C@@H](C)CO)C(=O)c2cc(NC(=O)C3CCCCC3)ccc2O[C@H]1CN(C)Cc1ccc2c(c1)OCO2	.	91.7*	-2.8
CCc1nc2sc3c(c2c2nnc(SCC(=O)Nc4ccccc4)n12)CCC3	.	-17.2	-12.2
C[C@@H]1CN([C@@H](C)CO)C(=O)c2cc(NS(=O)(=O)c3ccc(Cl)cc3)ccc2O[C@H]1CN(C)CC1CC1	-14.0	35.8	-2.7
C[C@@H]1CN([C@@H](C)CO)C(=O)c2cccc(NC(=O)c3ccc(-c4nccs4)cc3)c2O[C@@H]1CN(C)Cc1ccccc1	39.4	14.1	-6.6
C[C@@H]1CN([C@@H](C)CO)C(=O)Cc2cc(NC(=O)Nc3ccc(C(F)(F)F)cc3)ccc2O[C@@H]1CN(C)S(=O)(=O)c1cccs1	18.0	111.1*	68.9
C[C@@H]1CN([C@@H](C)CO)C(=O)Cc2cc(NC(=O)CCN3CCOCC3)ccc2O[C@@H]1CN(C)C(=O)Nc1ccccc1	-16.8	0.3	4.0
CCn1c(SCc2nc(-c3cccs3)no2)nnc1-c1cccs1	.	11.6	-6.6
C[C@H](CO)N1C[C@H](C)[C@H](CN(C)CC2CC2)Oc2ccc(NC(=O)Nc3ccc(F)cc3)cc2CC1=O	-0.1	-8.4	-2.1
C=CCn1c2ccccc2n2nc(CCC(=O)O)c(=O)nc12	.	-4.2	-2.9
O=C(c1cccs1)N1N=C2c3ccccc3CCC2C1c1ccccc1Cl (centres undefined)	.	70.2	6.3
C[C@H](CO)N1C[C@H](C)[C@H](CN(C)Cc2ccc(Oc3ccccc3)cc2)Oc2ccc(NC(=O)CCC(F)(F)F)cc2CC1=O	-28.8	39.5	-5.0
COc1ccc(S(=O)(=O)Nc2ccc3c(c2)C(=O)N([C@@H](C)CO)C[C@@H](C)[C@@H](CN(C)Cc2ccc(C(F)(F)F)cc2)O3)cc1	38.6	114.8*	53.3
COc1ccc(CN(C)C[C@H]2Oc3c(NS(=O)(=O)c4cccs4)cccc3C(=O)N([C@H](C)CO)C[C@H]2C)cc1	11.1	10.7	-4.4
O=C(Nc1cccc(S(=O)(=O)N2CCCC2)c1)c1cc(-n2cnnc2)ccc1Cl	.	-3.8	-16.3
C[C@@H]1CN([C@H](C)CO)C(=O)Cc2cc(NS(=O)(=O)c3ccc(Cl)cc3)ccc2O[C@H]1CN(C)Cc1ccc(Oc2ccccc2)cc1	34.7	112.0*	13.9
C[C@H](CO)N1C[C@H](C)[C@H](CN(C)Cc2ccc(C(F)(F)F)cc2)Oc2ccc(NC(=O)Nc3ccccc3)cc2C1=O	.	15.4	21.5
Cc1noc(C)c1S(=O)(=O)Nc1cccc2c1O[C@H](CN(C)S(=O)(=O)c1ccccc1)[C@H](C)CN([C@@H](C)CO)C2=O	-13.3	60.6	1.8
C=C1C(=O)O[C@@H]2C[C@H](C)[C@@H]3CC(=O)C(C)=C3C[C@H]12	4.6	120.7*	37.6
COc1ccccc1NC(=O)Cc1c(OC)ccc2cc(Br)ccc12	.	34.2	44.8
C[C@@H]1CN([C@@H](C)CO)C(=O)Cc2cc(NC(=O)CCC(F)(F)F)ccc2O[C@@H]1CN(C)S(=O)(=O)c1ccc(F)cc1	-17.7	24.2	7.1
C[C@H]1CN([C@@H](C)CO)C(=O)c2cccc(NC(=O)Nc3ccc4c(c3)OCO4)c2O[C@@H]1CN(C)Cc1ccc2c(c1)OCO2	-31.7	6.0	-17.4
N#Cc1ccc(NC(=O)CCCn2cc([N+](=O)[O-])cn2)cc1	.	-8.5	-15.5
Cc1ccc(S(=O)(=O)N(C)C[C@@H]2Oc3ccc(NC(=O)Nc4ccc(C(F)(F)F)cc4)cc3C(=O)N([C@H](C)CO)C[C@@H]2C)cc1	16.5	115.2*	65.2
SMILES	Shh pathway inh	NOMO-1 viab	MITF inhib
C[C@@H]1CN([C@H](C)CO)C(=O)Cc2cc(NC(=O)Cn3cnnn3)ccc2O[C@H]1CN(C)C(=O)Nc1ccc(F)cc1	.	-1.9	-3.8
COc1cc(C(=O)Nc2cc(-c3nc4ncccc4o3)ccc2C)ccc1OCc1ccc(Cl)cc1	.	112.4*	?
COC(=O)c1cc(NC(=S)NCc2cccnc2)cc(C(=O)OC)c1	.	106.4*	-17.3
N#Cc1c(N)[nH]c(=S)c(C(N)=O)c1-c1cccc(Br)c1	105.5*	?	4.7
C[C@@H]1CN([C@@H](C)CO)C(=O)c2cccc(NC(=O)Nc3ccc4c(c3)OCO4)c2O[C@@H]1CN(C)Cc1ccc(-c2ccccc2)cc1	45.1	116.0*	-8.0
C[C@@H]1CN([C@@H](C)CO)C(=O)c2cc(NC(=O)Nc3cccc4ccccc34)ccc2O[C@H]1CN(C)Cc1ccc2c(c1)OCO2	.	28.3	2.5
Cc1cc(I)cc(C)c1NC(=O)CSc1nnnn1-c1ccccc1	.	6.5	-7.2
